Platelet DG rel – modulates dense granule release in human platelets; human platelet-rich plasma, SFLLRN dense granule ATP release, luminescence; inhibition, %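 (compounds screened at 7.5 µM in platelet-rich plasma)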; 300,000 compounds, 0.22% hits; AID 1663;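 active means mean replicate score, as percent of positive control, at or above 50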
Granule exo inh – blocks lytic granule exocytosis. 360,000 compounds, 0.66% hits. AID 651702. TALL-104 LAMP-1 surface exposure, flow cytometry; cells stimulated with thapsigargin and PMA. inhibition, % at 10 µM;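 active means inhibition above about 55%, limit read from the data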
ABHD5 PLIN5 PPI – blocks binding of human ABHD5 to perilipin-5; Split G. princeps luciferase complementation, luminescence, 4 h; inhibition, % at 4 µM; 360,000 compounds, 0.78% hits;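 active means inhibition above the mean inhibition across every tested compound plus 3 SD, cut at about 22% in these data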;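 further: 0% = DMSO only wells and the 100% control is not disclosed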
Rce1 inhib – blocks yeast Ras-converting enzyme; Q03530; yeast membranes, quenched prenylated peptide cleavage fluorescence; calls only; 290,000 compounds, 0.27% hits; AID 2563;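 active means fall in fluorescence gain of 50% or more versus controls, with final raw signal at or below 3038400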;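 further: plate controls were neutral control wells for no effect and wells lacking membranes for full effect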
Target sequence (Q03530 whole entry, looked up): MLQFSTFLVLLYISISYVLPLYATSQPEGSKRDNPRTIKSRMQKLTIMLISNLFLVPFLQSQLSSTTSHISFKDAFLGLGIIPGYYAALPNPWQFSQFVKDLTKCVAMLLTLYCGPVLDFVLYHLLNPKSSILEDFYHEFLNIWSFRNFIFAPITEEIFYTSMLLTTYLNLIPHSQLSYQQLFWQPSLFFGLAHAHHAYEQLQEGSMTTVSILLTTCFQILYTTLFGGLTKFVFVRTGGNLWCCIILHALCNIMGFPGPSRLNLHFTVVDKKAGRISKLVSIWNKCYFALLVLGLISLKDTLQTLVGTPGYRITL
PfM18AAP inh-1 – PfM18AAP enzyme inhibition; inhibition, % at 7.35 µM; 290,000 compounds, 1.2% hits; recombinant PfM18AAP, H-Glu-NHMec fluorogenic cleavage; AID 1822;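 active means inhibition above the campaign mean inhibition over all tested compounds plus 3 SD, cut at about 28% in these data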;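 further: 0% = plate median of test compound wells and 100% = 2 mM ZnCl2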
PfM18AAP inh-2 – PfM18AAP inhibition, confirmation; recombinant PfM18AAP, H-Glu-NHMec fluorogenic cleavage; 2,400 compounds, 28% hits; inhibition, % at 7.35 µM; shares compounds with PfM18AAP inh-1;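 active means mean inhibition over replicate wells above the hit cutoff set for the earlier primary screen, cut at about 29% in these data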;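 further: 0% = median of test compound wells and 100% = 2 mM ZnCl2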
CTSL1 confirm – Cathepsin L (human) inhibition, confirmation; inhibition, % at 5.96 µM; shares compounds with PfM18AAP inh-1; purified cathepsin L1, Z-Leu-Arg-MCA fluorescence; 2,400 tested, under 10 active;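 active means average inhibition across replicates above the hit cutoff set in the earlier primary screen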;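 further: 0% = median of test compound wells and 100% = Z-Phe-Ala-diazomethylketone 1 µM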
Target sequence (P07711 whole entry, looked up): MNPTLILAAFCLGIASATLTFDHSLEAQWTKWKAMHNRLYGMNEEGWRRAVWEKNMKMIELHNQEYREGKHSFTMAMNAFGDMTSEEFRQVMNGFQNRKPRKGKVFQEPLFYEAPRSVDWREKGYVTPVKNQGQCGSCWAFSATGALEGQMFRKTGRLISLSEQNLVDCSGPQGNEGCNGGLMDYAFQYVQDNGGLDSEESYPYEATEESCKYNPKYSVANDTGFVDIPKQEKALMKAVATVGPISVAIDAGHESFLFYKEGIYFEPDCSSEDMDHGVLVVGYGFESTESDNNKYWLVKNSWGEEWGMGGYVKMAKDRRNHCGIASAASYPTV
* = called active by the depositor; i = inactive; ? = inconclusive; / = not tested or not shown. Compounds with a hit are over-represented: about 2.6% of the library has one in this group of screens.

SMILES | Platelet DG rel | Granule exo inh | ABHD5 PLIN5 PPI | Rce1 inhib | PfM18AAP inh-1 | PfM18AAP inh-2 | CTSL1 confirm
COc1cc(/C=N/Nc2ncc(C(F)(F)F)cc2Cl)cc(OC)c1O | 14 | 4 | -10 | i | 35* | 31* | 2
O=c1c2ccccc2cnn1Cc1n[nH]c(=S)n1-c1ccc(F)cc1 | 0 | 2 | 0 | i | 36* | -1 | 2
Cc1cc(C)nc(NNC(=O)c2ccccc2O)n1 | 0 | -1 | 3 | i | 43* | 24 | -8
CCN1/C(=C2\C(=O)N(C)C(=S)N2C)C=Cc2cc(C)ccc21 | 8 | -2 | 3 | i | 34* | -13 | 5
CC(=O)c1ccc(OCC(O)CN2CCN(CCO)CC2)cc1 (stereo not given) | 6 | -8 | -3 | i | -2 | / | /
O=C(NCC1CCN(Cc2ccccc2F)CC1)Nc1ccccc1F | -4 | 8 | -5 | i | 1 | / | /
O=C1c2ccccc2NC(c2ccc(O)c(O)c2)N1c1ccccc1Cl (stereo not given) | -1 | -9 | -10 | i | 57* | 56* | -2
N#Cc1cnc2ncnn2c1-c1ccccc1 | 6 | -2 | 0 | i | 56* | -23 | -6
C=CCOc1ccc(/C=C\c2nc(O)c([N+](=O)[O-])c(=O)[nH]2)cc1OC | -5 | 3 | 3 | i | 9 | / | /
COc1cccc(CNC(=O)C2CCCN(S(C)(=O)=O)C2)c1 (stereo not given) | -14 | -1 | 7 | i | -1 | / | /
CCN(CC)S(=O)(=O)c1cc([N+](=O)[O-])ccc1NNC(=O)Nc1ccc(F)cc1 | 15 | -1 | -2 | i | 37* | 29* | 4
CCOC(=O)C1CCN(C(=O)Cn2nc(C)n3c(cc4cc(C)ccc43)c2=O)CC1 | -9 | 9 | 6 | i | 0 | / | /
COc1ccc(N2CCN(c3nc4c(c(=O)n(C)c(=O)n4C)n3Cc3ccccc3)CC2)cc1 | 50* | -1 | 5 | i | 6 | / | /
C/C=C(/C)C(=O)OC1c2c(ccc3ccc(=O)oc23)OC(C)(C)C1OC(C)=O (stereo not given) | 2 | 0 | 0 | i | 7 | / | /
O=c1cc(-c2ccc(O)cc2)oc2c1ccc1ccccc12 | / | 2 | -11 | / | / | / | /
Cc1c(Cl)cccc1NC(=O)Nn1cnnc1 | -20 | 5 | 3 | i | 82* | 65* | 1
CCC(C(=O)Nc1ncc(C)s1)c1ccccc1 (stereo not given) | 5 | -1 | 2 | i | -16 | / | /
O=C(Nc1ccc2c(c1)OCO2)c1cc(Cl)ccn1 | / | -6 | -11 | / | / | / | /
O=C(NCc1ccc(F)cc1Cl)C1CC(=O)N(C2CCCCCCC2)C1 (stereo not given) | -10 | 5 | -3 | i | 1 | / | /
CCOC(=O)Cc1nnc(NC(=O)c2ncn[nH]2)s1 | 3 | 1 | 3 | i | 46* | 0 | -4
S=C(Nc1ccc(Br)cc1Cl)Nn1cnnc1 | -5 | 3 | 6 | i | 77* | 80* | 2
CC(=O)c1ccc(NC(=O)c2ccc3nc(-c4ccco4)c(-c4ccco4)nc3c2)cc1 | 5 | 2 | 17 | i | 7 | / | /
O=C(CSc1ncn[nH]1)Nc1nc(-c2ccccc2)ns1 | 13 | 1 | 2 | i | 82* | 85* | -4
COc1cc(/C=N/N2C(C)CCCC2C)cc(OC)c1O (stereo not given) | 2 | 12 | 6 | i | 39* | -31 | -8
CCOC(=O)c1c(C)n(C)c2cc(Br)c(O)c(O)c12 | 4 | 3 | 4 | i | 51* | 53* | -5
SMILES | Platelet DG rel | Granule exo inh | ABHD5 PLIN5 PPI | Rce1 inhib | PfM18AAP inh-1 | PfM18AAP inh-2 | CTSL1 confirm
COc1ccc(OC)c2sc(NC(=O)c3ccc(Cl)s3)nc12 | -28 | 2 | -3 | i | -5 | / | /
N#C/C(=C\c1cc(O)c(O)c(O)c1)C(N)=O | 1 | -8 | -4 | i | 60* | 26 | 1
Cc1ccc(-c2nc3c(c(=O)[nH]c(=O)n3Cc3ccccc3)n2Cc2ccccc2)o1 | 2 | 13 | 9 | i | -1 | / | /
O=C(COc1ccc(Br)cc1Cl)Nn1cnnc1 | 0 | 3 | -8 | i | 43* | 42* | -2
O=C(N/N=C/C=C/c1ccccc1)C(O)c1ccccc1 (stereo not given) | -3 | -2 | 1 | i | -5 | / | /
CCOc1ccc2c(c1)-c1c(ssc1=S)C(C)(C)N2C | 2 | 4 | -6 | i | 33* | -25 | -2
O=c1[nH]nc(Cc2ccccc2)c2ccccc12 | 1 | -3 | 2 | i | 1 | / | /
COC(=O)/C(=C/N(C)C)C(=O)N1CCN(c2ccc(Cl)c(Cl)c2)CC1 | 6 | -4 | 4 | i | -1 | / | /
Cc1cc(Cl)ccc1OCc1n[nH]c(=S)n1C1CCCCC1 | 2 | 0 | -22 | i | -8 | / | /
CCCOC(=O)Nc1ccc(S(=O)(=O)Nn2cnnc2)cc1 | -2 | -1 | -4 | i | 48* | 51* | -4
COc1ccc(Nc2nc3c([nH]2)c(=O)[nH]c(=O)n3C)cc1 | 10 | 1 | -1 | i | 35* | 12 | 1
COC(=O)NN1C(=O)C(c2ccccc2)=C(c2ccc(Cl)cc2)C1=O | 12 | 7 | -3 | i | / | / | /
CNc1nc2[nH]c(=O)c3c(c2s1)OC(N)=C(C#N)C3c1cccc(F)c1 (stereo not given) | 8 | 1 | -24 | i | 0 | / | /
OCCN1CCN(C(=S)c2ccc(Cl)cc2)CC1 | 2 | -11 | 7 | i | 43* | 8 | 5
COc1cc(C2Nc3cccc4cccc(c34)N2)ccc1O | -3 | 2 | 2 | i | 46* | 15 | -1
O=S(=O)(CS(=O)(=O)c1ccccc1)c1ccccc1 | / | 0 | 2 | / | / | / | /
O=C(CCc1nnc2ccc(NCc3ccco3)nn12)Nc1ccccc1F | -9 | -7 | 12 | i | 48* | -21 | -1
O=C(NCC(=O)N1CCN(c2ccccc2O)CC1)c1ccco1 | -11 | -6 | 17 | i | 34* | -29 | -5
CCOC(=O)c1sc(NC(=O)CSc2ncn[nH]2)c(C#N)c1C | -1 | -1 | 3 | i | 40* | 9 | -6
COc1cccc(C(=O)NNC(=O)Cc2csc(N)n2)c1 | -2 | 2 | -1 | i | 36* | -39 | -4
Cn1c(=O)[nH]c(=O)c2c1[nH]c(=S)n2Cc1ccc(Cl)cc1 | -3 | -2 | -10 | i | 48* | 16 | 3
O=C(/C=C/c1ccccc1Cl)Nc1ccncc1 | ? | -1 | 1 | i | 6 | / | /
NC(=S)N=Nc1c(O)[nH]c2ccc(F)cc12 | 7 | 0 | -2 | i | 4 | / | /
CCN(CC)c1ccc(C(=S)NC2CCCCC2)cc1 | 5 | 1 | -2 | i | 1 | / | /
Cc1ccc(N=Cc2cccc(O)c2O)c(C)c1 | 6 | 93* | -46 | i | 34* | 37* | -4
CC(=O)OC[C@]1(OC(C)=O)C[C@@]23CC[C@H]4[C@@](C)(CCC[C@@]4(C)C(=O)O)[C@@H]2CC[C@@H]1C3 | -1 | -6 | -3 | i | -1 | / | /

High-throughput results from PubChem.
